# Bioassay records (PubChem BioAssay)
# Sampled rows, rich in hits. Any-hit rate of the full collection: about 2.9%.
# PGE2 EP2 inh: human EP2 receptor antagonists, primary screen, TR-FRET cAMP, C6 glioma cells; Prostaglandin E2 receptor EP2 subtype (Homo sapiens), P43116; C6 glioma cells expressing human EP2; cells stimulated with saturating PGE2; inhibition, % at 25 µM; 260,000 compounds, 0.52% hits; AID 1422, 2008;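 active means percent inhibition above 40 after rounding to a whole number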;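 further: rat C6 glioma host cells with rolipram phosphodiesterase inhibitor present; the protocol text gives 20 µM as final concentration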
# PG9 Ab binder: binders of HIV-1 gp120 antibody PG9, primary screen, biochemical, TR-FRET; HIV-1 gp120 / PG9 antibody interaction; TR-FRET gp120-PG9 antibody binding; inhibition, % at 6.7 µM; 360,000 compounds, 0.43% hits; AID 624416, 2012; in the data active means inhibition above about 8.5%
# RAM inhibit: inhibitors of the yeast RAM network, primary screen, dse1pr::URA3 reporter, 5-FOA selection. AID 868, 2007. 190,000 compounds, 1.8% hits. inhibition, % at 50 µM. S. cerevisiae dse1pr::URA3 reporter, 5-FOA growth OD615, 2 d; analog-sensitive cbk1-as2 kinase mutant strain;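 active means inhibition above a set limit, 3 SD over mean compound inhibition, cut at about 8.4% in these data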;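 further: inhibition rescues growth on 5-FOA so higher OD means more RAM inhibition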
# Rev-erbA mod: modulators of Rev-erb alpha DNA binding, primary screen, biochemical, FITC-DNA, fluorescence polarization, uHTS; Nuclear receptor subfamily 1 group D member 1 (Homo sapiens), P20393; Rev-erbα–FITC-DNA binding, 90 min; activity, % at 10 µM; 370,000 compounds, 0.79% hits; AID 1259318, 2017;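 active means activity above about 14%, limit read from the data; passing the limit was not always enough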
# Target sequence (P20393 whole entry, looked up): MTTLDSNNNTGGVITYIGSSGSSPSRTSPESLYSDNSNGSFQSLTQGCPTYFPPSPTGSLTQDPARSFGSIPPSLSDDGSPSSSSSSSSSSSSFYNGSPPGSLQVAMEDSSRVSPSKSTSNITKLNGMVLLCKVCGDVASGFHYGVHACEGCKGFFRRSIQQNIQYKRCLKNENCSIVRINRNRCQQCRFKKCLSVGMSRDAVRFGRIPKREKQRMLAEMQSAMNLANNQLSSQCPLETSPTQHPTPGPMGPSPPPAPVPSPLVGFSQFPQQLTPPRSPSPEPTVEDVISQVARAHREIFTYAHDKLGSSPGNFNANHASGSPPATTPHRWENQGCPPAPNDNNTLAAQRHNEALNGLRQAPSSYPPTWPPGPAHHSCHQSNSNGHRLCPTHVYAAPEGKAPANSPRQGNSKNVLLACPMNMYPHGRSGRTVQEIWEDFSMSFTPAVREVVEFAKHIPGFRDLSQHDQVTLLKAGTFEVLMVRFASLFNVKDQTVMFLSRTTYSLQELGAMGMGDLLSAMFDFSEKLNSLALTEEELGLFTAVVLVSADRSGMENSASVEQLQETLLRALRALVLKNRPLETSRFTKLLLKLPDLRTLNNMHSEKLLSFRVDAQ
# SKN-1 inh: suppressors of acrylamide-induced Pgst-4::GFP reporter in worms, primary screen, SKN-1 inhibitor project, whole organism, uHTS, GFP/RFP fluorescence ratio, strain VP596 | C. elegans VP596 Pgst-4::GFP/RFP ratio, 24 h | inhibition, % at 21.8 µM | 360,000 compounds, 0.49% hits;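 active means interference check ratio from 0.5 to 1.5 plus GFP to RFP signal ratio inhibition reaching or exceeding a fixed threshold, cut at about 30% in these data, passing the limit was not always enough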
# EP2 mod: EP2 receptor modulators, cAMP readout, primary screen, cell-based, HTRF cAMP, PGE2 stimulation; EP2-expressing cells, cAMP HTRF FRET, PGE2 co-stimulation; AID 940, 2007; induction, % at 25 µM; 260,000 compounds, 0.83% hits;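 active means compounds whose cAMP rise, as percent of the full-agonist control response, exceeds 60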;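 further: rat C6 glioma line stably carrying human EP2 under a CMV promoter; the protocol text gives 20 µM as final concentration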
# RAM 5-FOA: 5-FOA growth of efflux-deficient control yeast, dose response, counter-screen for RAM network inhibitor project, S. cerevisiae, OD615 | shares compounds with RAM inhibit | S. cerevisiae efflux-deficient reporter strain, 5-FOA growth OD615, 2 days | max inhibition, % | 1,200 tested, under 10 active | AID 1305, 2008; call rule not given here
# EP2 cAMP induct: cAMP induction in EP2, EP4, beta2-AR and parental cells, confirmation, counter-screen for EP2 modulator project, cell-based, five parallel assays, C6 glioma, HEK293; 1,300 compounds, 47% hits; shares compounds with EP2 mod; calls only at 20 µM (by protocol); cAMP HTRF induction; plus low (about EC15) PGE2 agonist; AID 1080, 2008;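 active means cAMP induction above 50% in the main assay while under 30% in all four parallel counter assays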;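 further: rat C6 glioma cells stably expressing human EP2 receptor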
# PG9 bind confirm: binders of anti-gp120 antibody PG9, confirmation, biochemical, TR-FRET; shares compounds with PG9 Ab binder; TR-FRET PG9 antibody binding; inhibition, % at 6.7 µM; 1,500 compounds, 90% hits; in the data active means inhibition above about 9%
# PGV04 counter: binders of control antibody PGV04, counter-screen for PG9 antibody binder project, biochemical, TR-FRET, distinct HIV envelope site; inhibition, % at 6.7 µM; AID 651604, 2012; shares compounds with PG9 Ab binder; 1,500 compounds, 95% hits; TR-FRET PGV04 antibody-gp120 binding; in the data active means inhibition above about 9.5%
# Numbers stand for hits; 0 = inactive; - = no result shown; + = active, no number.
SMILES,PGE2 EP2 inh,PG9 Ab binder,RAM inhibit,Rev-erbA mod,SKN-1 inh,EP2 mod,RAM 5-FOA,others
Cn1c2ccccc2c(=O)c2ccc(C#Cc3ccccn3)cc21,-,50,-,0,-,-,-,PG9 bind confirm=57;PGV04 counter=79
COc1cccc(-c2nc(=S)c3c(n2Cc2ccco2)CCCC3)c1,0,0,14,0,0,0,0,
O=C(NCCC1CCCCN1S(=O)(=O)c1ccccc1)C(=O)Nc1ccccc1F (stereo not drawn),-,0,-,0,0,-,-,
CCOC(=O)c1c(C)[nH]c(N=Nc2cccc(C)c2)c1C,0,0,12,0,0,0,0,
COCCn1c(=NC(=O)c2sc3ccccc3c2Cl)sc2cc(S(N)(=O)=O)ccc21,0,18,16,0,0,0,0,PG9 bind confirm=24;PGV04 counter=35
CCc1c(C)sc(NC(=O)c2ccoc2C)c1C(N)=O,-,0,-,0,0,-,-,
COc1cc(C(=O)Nc2nc3ccc(C)cc3s2)ccc1OCc1c(C)noc1C,0,11.5,0,0,0,0,-,PG9 bind confirm=20.9;PGV04 counter=25.8
Cc1nccc2[nH]c(=O)c(C(=O)NC3CCCCC3C)cc12 (stereo not drawn),0,0,0,0,0,73.7,-,EP2 cAMP induct=0
COC(=O)c1sc(NC(=O)COc2ccccc2C)nc1C,0,11,0,0,0,0,-,PG9 bind confirm=20;PGV04 counter=28
OC1(c2ccc(F)cc2)CCN(Cc2ccccc2)C1 (stereo not drawn),-,0,0,0,0,61,-,
CCNC(=S)N(CCN(C)C)Cc1cc2cccc(C)c2[nH]c1=O,0,-,-,-,-,0,-,
Cc1ccc(C(=O)CC(=O)c2ccc(C(C)(C)C)cc2)cc1,0,0,20,0,0,0,0,
Cc1cccc(NC(=O)CSc2nc3nc4c(cc3c(=O)n2-c2ccccc2)CCCC4)c1,0,29,0,0,0,0,-,PG9 bind confirm=25;PGV04 counter=39
CSc1nnc2c3ccccc3c3ccccc3c2n1,-,0,13,0,0,76,0,EP2 cAMP induct=+
COc1ccccc1/C=C(/C(=O)OCC(=O)Nc1ccccc1C(C)C)c1ccccc1,0,0,12,0,0,68,0,EP2 cAMP induct=+
CC(=O)N(CCC(c1ccccc1)c1ccco1)Cc1cccs1 (stereo not drawn),0,0,28,0,0,0,0,
CCCC(=O)N1CCC(n2nnc3ccccc3c2=O)CC1,-,-,-,-,-,0,-,
Cc1cccc(NC(=O)COC(=O)c2ccccn2)c1C,0,-,-,-,-,0,-,
Cc1ccccc1N/C(SCc1ccc(Cl)cc1)=C(/C#N)C(=O)NCc1ccco1,0,0,15,0,0,0,0,
COc1ccc(C(=O)COC(=O)C(CCSC)NS(=O)(=O)c2ccc(Cl)cc2)cc1 (stereo not drawn),0,0,15,0,0,70,0,EP2 cAMP induct=0
Cn1ccnc1SCC(=O)c1ccc(Br)cc1,0,0,0,0,0,0,-,
O=C(c1cc2sccc2n1Cc1ccccc1)N1CCCCC1,0,-,-,-,-,0,-,
O=C(CSc1nc2cc(Cl)ccc2s1)N1CCCc2ccccc21,0,0,11,0,0,68,0,EP2 cAMP induct=+
CCC1CCCCN1C(=O)CSc1nnc(-c2cccc(C)c2)o1 (stereo not drawn),0,-,-,-,-,0,-,
CCOc1ccccc1NC(=O)c1ccccc1-c1nc(-c2ccccc2)no1,0,0,12,0,0,66,0,EP2 cAMP induct=0
SMILES,PGE2 EP2 inh,PG9 Ab binder,RAM inhibit,Rev-erbA mod,SKN-1 inh,EP2 mod,RAM 5-FOA,others
Cn1c(=O)c(C(=O)Nc2ccccc2S(N)(=O)=O)c(O)c2ccccc21,0,0,-,0,0,0,-,
CCCCOc1ccccc1NC(=O)c1scc2c1OCCO2,0,0,13,0,0,87,0,EP2 cAMP induct=+
Cc1cnn(-c2nc(-c3ccccc3)cc(-c3ccccc3)n2)c1,0,0,14,0,0,67,0,EP2 cAMP induct=+
CCOc1ccc2[nH]c(=O)c(CN(Cc3cccnc3)C(=S)Nc3ccccc3)cc2c1,0,-,-,-,-,0,-,
O=C(CN1CCC(c2nc3ccccc3s2)CC1)Nc1ccccc1F,0,-,-,-,-,0,-,
CCOC(=O)c1c(-c2cccs2)csc1NC(=O)COC(=O)c1c(C)noc1C,0,0,12,0,0,69,0,EP2 cAMP induct=+
Nc1cc(N)nc(SCc2c(Cl)cccc2Cl)n1,0,-,-,-,-,0,-,
COc1ccc(S(=O)(=O)N2CCC(C(=O)Nc3ccccc3Cl)CC2)cc1C,0,-,-,-,-,0,-,
CC(=O)Nc1ccc(S(=O)(=O)Nc2nc3ccccc3nc2-n2ccc(=NC(=O)c3ccc(F)cc3)cc2)cc1,0,41,12,0,0,0,0,PG9 bind confirm=50;PGV04 counter=81
NS(=O)(=O)c1ccc(NC(=O)c2ccc(-c3ccccc3)cc2)cc1,0,9.3,0,0,0,0,-,PG9 bind confirm=13;PGV04 counter=25
COc1ccc(S(=O)(=O)N(Cc2ccccc2)Cc2nc(-c3ccccc3)no2)cc1,0,0,11,0,0,0,0,EP2 cAMP induct=+
CCC(C)NS(=O)(=O)c1ccc(S(=O)(=O)N(CCc2ccc(OC)c(OC)c2)Cc2cccs2)cc1 (stereo not drawn),0,0,15,0,0,0,0,
CCOc1ccc(C(=O)N2CCC(c3nc4ccc(Cl)cc4[nH]3)CC2)cc1,0,-,-,-,-,0,-,
N/C(=N\OC(=O)Nc1ccc(Cl)cc1)c1ncc(C(F)(F)F)cc1Cl,0,0,0,0,0,0,-,
O=c1[nH]c2cc(Cl)c(Cl)cc2o1,-,0,-,0,0,-,-,
